Counter-ions that a name gives are not always drawn.
Tests used:
Assay in all cases: Euclidean distance of Cell Painting phenotypic profile (signed KS, 77 features) to DMSO centroid (dimensionless distance); 5 or 10 uM (library dependent); higher = stronger phenotypic change vs DMSO (phenoactivity)
Conditions in all cases: 48 h
[1] = tested on: 786-O
Procedure, shortened: (§1)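 Library compounds were applied at 10 or 5 uM, depending on the library, with 0.1% DMSO final, for 48 h to five cancer lines and a healthy fibroblast line. After staining, cells were imaged confocally at 20X across 9 fields per well, and Harmony extracted 77 features, each scored as a signed Kolmogorov-Smirnov statistic against vehicle wells on the same plate. Phenoactivity is the Euclidean distance between each profile and the median vehicle profile, with profiles first plate-position corrected, correlation-weighted and averaged over replicates at the top dose.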

[2] = tested on: A549
Procedure, shortened: as §1

[3] = tested on: DU145
Procedure, shortened: as §1

[4] = tested on: FB
Procedure, shortened: as §1

[5] = tested on: HEPG2
Procedure, shortened: as §1

[6] = tested on: OVCAR4
Procedure, shortened: as §1

Compound | Euclidean distance [1] | Euclidean distance [2] | Euclidean distance [3] | Euclidean distance [4] | Euclidean distance [5] | Euclidean distance [6]
COc1cc(N2CCC(N3CCN(C)CC3)CC2)ccc1Nc1ncc(Cl)c(Nc2ccccc2S(=O)(=O)C(C)C)n1 | 2.54 | 3.06 | 2.48 | 3.6 | 1.66 | 3.35
Cc1ccc(Sc2cncc3sc(C(N)=O)cc23)cc1 | 1.1 | 1.05 | 0.78 | 1.61 | 1.24 | 0.995
COc1ccc(Cc2cnc(N)nc2N)cc1OC [Diaveridine] | 0.784 | 1.57 | 1.59 | 1.23 | 0.387 | 1.42
CCCN1C[C@H](C)[C@@H](O)[C@](C)(O)[C@@H](CC)OC(=O)[C@H](C)[C@@H](O[C@H]2C[C@@](C)(OC)[C@@H](O)[C@H](C)O2)[C@H](C)[C@@H](O[C@@H]2O[C@H](C)C[C@H](N(C)C)[C@H]2O)[C@](C)(O)C[C@H]1C [Gamithromycin] | 1.26 | 1.03 | 1.98 | 1.12 | 1.08 | 1.05
Cc1ccc(F)c(NC(=O)Nc2ccc(-c3cccc4[nH]nc(N)c34)cc2)c1 [Linifanib (ABT-869)] | 1.23 | 2.53 | 1.64 | 1.81 | 4.87 | 1.29
NCCc1c[nH]cn1 [Histamine 2HCl] | 1.32 | 0.957 | 0.954 | 1.22 | 0.814 | 0.832
CCOC(=O)c1ccc(OC(=O)CCCCCNC(=N)N)cc1 [Gabexate Mesylate] | 1.36 | 0.886 | 1.01 | 0.822 | 1.58 | 1.68
Cc1cccc(Nc2ccncc2S(=O)(=O)NC(=O)NC(C)C)c1 [Torsemide] | 0.608 | 0.66 | 0.572 | 0.798 | 0.917 | 0.866
CC1(C)S[C@@H]2[C@H](NC(=O)[C@H](N)c3ccc(O)cc3)C(=O)N2[C@H]1C(=O)O [Amoxicillin] | 1.02 | 1.01 | 0.78 | 0.837 | 0.318 | 1.22
CN(C)CCC=C1c2ccccc2C=Cc2ccccc21 [Cyclobenzaprine HCl] | 1.1 | 1.26 | 1.14 | 1.88 | 1.52 | 1.16
COc1ccc2cc([C@H](C)C(=O)O)ccc2c1 [Naproxen Sodium] | 1.02 | 0.936 | 0.948 | 0.856 | 0.593 | 0.977
CC(COc1ccccc1Cc1ccccc1)N1CCCCC1 (centres undefined) [Benproperine phosphate] | 1.67 | 1.63 | 1.72 | 1.18 | 1.58 | 1.42
CS(=O)(=O)n1cc2c(n1)CN([C@H]1CO[C@H](c3cc(F)ccc3F)[C@@H](N)C1)C2 [Omarigliptin (MK-3102)] | 1.02 | 2.02 | 1.89 | 1.7 | 2.25 | 2.16
N[C@H]1CONC1=O [L-Cycloserine] | 0.838 | 0.531 | 1.03 | 1.02 | 0.788 | 1.56
Cc1cc(C(=O)NOCCO)c(Nc2ccc(I)cc2F)n(C)c1=O | 2.89 | 2.95 | 2.82 | 4.35 | 1.48 | 1.72
O=C(Cn1cnnn1)N[C@@H]1C(=O)N2C(C(=O)O)=C(CSc3nncs3)CS[C@H]12 [Ceftezole sodium] | 0.633 | 1.39 | 1.36 | 0.846 | 0.929 | 0.929
N[C@@H](Cc1c[nH]c2ccc(O)cc12)C(=O)O [5-hydroxytryptophan (5-HTP)] | 1.11 | 0.965 | 0.903 | 0.927 | 0.404 | 0.744
C=C1CCN([C@H](C)[C@](O)(Cn2cncn2)c2ccc(F)cc2F)CC1 [Efinaconazole] | 0.843 | 0.567 | 0.723 | 0.84 | 0.73 | 0.881
N#Cc1ccnc(N2C(=O)CC[C@H]2C(=O)N(c2cncc(F)c2)[C@H](C(=O)NC2CC(F)(F)C2)c2ccccc2Cl)c1 [Ivosidenib (AG-120)] | 0.973 | 0.609 | 1.95 | 1.1 | 0.986 | 1.55
Nc1nc(F)nc2c1ncn2[C@@H]1O[C@H](COP(=O)(O)O)[C@@H](O)[C@@H]1O [Fludarabine Phosphate] | 2.13 | 2.48 | 1.94 | 3.2 | 1.57 | 2.98

Compound | Euclidean distance [1] | Euclidean distance [2] | Euclidean distance [3] | Euclidean distance [4] | Euclidean distance [5] | Euclidean distance [6]
CC(C)N(CC[C@H](c1ccccc1)c1cc(CO)ccc1O)C(C)C | 1.1 | 0.675 | 0.538 | 0.842 | 1.02 | 1.05
N=C1CCCN1Cc1[nH]c(=O)[nH]c(=O)c1Cl [Tipiracil hydrochloride] | 1.02 | 0.947 | 0.925 | 1.05 | 0.343 | 0.676
C[C@H](N)[C@H](O)c1cccc(O)c1 [Metaraminol Bitartrate] | 0.87 | 0.731 | 0.8 | 1.26 | 0.768 | 0.946
CCN1CCC[C@H]1CNC(=O)c1cc(S(N)(=O)=O)ccc1OC [Levosulpiride] | 1.03 | 0.793 | 1.14 | 0.991 | 1.73 | 1.77
C[C@H]1O[C@H](O[C@H]2[C@H](O)[C@@H](O)[C@@H](O[C@H]3[C@H](O)[C@@H](O)C(O)O[C@@H]3CO)O[C@@H]2CO)[C@H](O)[C@@H](O)[C@@H]1N[C@H]1C=C(CO)[C@@H](O)[C@H](O)[C@H]1O (some centres undefined) [Acarbose] | 1.5 | 1.91 | 1.47 | 1.59 | 0.847 | 1.46
CN(C)CCc1c[nH]c2ccc(C[C@H]3COC(=O)N3)cc12 [Zolmitriptan] | 1.26 | 1.23 | 1.25 | 0.876 | 0.663 | 1.74
CCCCC(=O)O[C@H]1CC[C@H]2[C@@H]3CCc4cc(O)ccc4[C@H]3CC[C@]12C [Estradiol valerate] | 1.37 | 0.77 | 1.17 | 0.885 | 0.621 | 1.21
NS(=O)(=O)Cc1noc2ccccc12 [Zonisamide] | 1.61 | 0.951 | 0.986 | 0.762 | 0.835 | 1.9
COc1cc(NC(C)CCCN)c2ncccc2c1 (centres undefined) [Primaquine Diphosphate] | 0.845 | 2.02 | 1.16 | 2.24 | 2.3 | 1.51
COC1=C2C[C@@H](C)C[C@H](OC)[C@H](O)[C@@H](C)/C=C(\C)[C@H](OC(N)=O)[C@@H](OC)/C=C\C=C(/C)C(=O)NC(=CC1=O)C2=O [Geldanamycin] | 2.87 | 3.3 | 3.52 | 3.35 | 1.8 | 2.91
CC(C)NCC(O)c1ccc(O)c(O)c1 (centres undefined) [Isoprenaline HCl] | 1.55 | 1.42 | 1.07 | 1.04 | 0.596 | 1.2
CCN1CCN(Cc2ccc(Nc3ncc(F)c(-c4cc(F)c5nc(C)n(C(C)C)c5c4)n3)nc2)CC1 | 5.75 | 5.05 | 5.66 | 4.66 | 3.78 | 5.2
N[C@H](C(=O)O)[C@H](O)c1ccc(O)c(O)c1 [Droxidopa] | 0.967 | 0.876 | 0.724 | 0.744 | 1.01 | 0.873
Cc1cn(-c2cc(NC(=O)c3ccc(C)c(Nc4nccc(-c5cccnc5)n4)c3)cc(C(F)(F)F)c2)cn1 [Nilotinib hydrochloride] | 2.28 | 4.11 | 3.01 | 1.85 | 3.37 | 3.14
FC(F)(F)C(Cl)Br (centres undefined) [Halothane] | 0.835 | 0.628 | 0.788 | 1 | 0.854 | 1.59
Nc1nc(N)c(N=O)c(OCC2CCCCC2)n1 | 1.11 | 1.58 | 0.998 | 1.01 | 0.792 | 1.38
OC(c1ccccc1)(c1ccccc1)C12CC[N+](CCOCc3ccccc3)(CC1)CC2 [Umeclidinium bromide] | 0.834 | 1.43 | 0.97 | 1.27 | 0.7 | 1.64
O=C(COc1ccc(Cl)cc1)N1CCN(Cc2ccc3c(c2)OCO3)CC1 [Fipexide hydrochloride] | 1.78 | 1.13 | 1.39 | 1.08 | 0.573 | 1.32
COc1cc(OC)c(/C=C/S(=O)(=O)Cc2ccc(OC)c(NCC(=O)O)c2)c(OC)c1 | 2.84 | 2.83 | 4.64 | 3.03 | 3.6 | 2.72
